TIM10 inh: growth inhibitors of TIM10 yeast strain; S. cerevisiae TIM10 strain growth, BacTiter-Glo luminescence, 24 h; AID 463195; 330,000 compounds, 1.4% hits; inhibition, % at 10 µM;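 active = inhibition of 40% or more at the single tested concentration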;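 note: wild-type TIM10 isogenic control strain grown at permissive 25 °C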
tim23-1 inh: tim23-1 yeast growth inhibition | S. cerevisiae tim23-1 growth, BacTiter-Glo luminescence, 24 h | inhibition, % at 20 µM | 330,000 compounds, 1.3% hits | AID 463212;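 active = growth inhibition of the mutant yeast at or above 50%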;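 note: temperature-sensitive mutant grown at 25 °C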
PfHsp90 set2: reduces growth (ATP signal) of yeast expressing P. falciparum Hsp90; S. cerevisiae expressing PfHsp90, BacTiter-Glo ATP, 48 h; yeast lacking PDR1 and PDR3 efflux regulators; 310,000 compounds, 0.32% hits; inhibition, % at 9.4 µM;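 active = every replicate shows inhibition above about 80%, whatever the replicate mean, limit read from the data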
ATG4B inhibitor: ATG4B (human) cysteine protease inhibition; 340,000 compounds, 0.51% hits; ATG4B cleavage of LC3-PLA2, NBD-HPC fluorescence, 1 h; inhibition, % at 8.33 µM; Q9Y4P1; AID 504462; in the data active = inhibition above about 40%
Target sequence (Q9Y4P1 whole entry, looked up): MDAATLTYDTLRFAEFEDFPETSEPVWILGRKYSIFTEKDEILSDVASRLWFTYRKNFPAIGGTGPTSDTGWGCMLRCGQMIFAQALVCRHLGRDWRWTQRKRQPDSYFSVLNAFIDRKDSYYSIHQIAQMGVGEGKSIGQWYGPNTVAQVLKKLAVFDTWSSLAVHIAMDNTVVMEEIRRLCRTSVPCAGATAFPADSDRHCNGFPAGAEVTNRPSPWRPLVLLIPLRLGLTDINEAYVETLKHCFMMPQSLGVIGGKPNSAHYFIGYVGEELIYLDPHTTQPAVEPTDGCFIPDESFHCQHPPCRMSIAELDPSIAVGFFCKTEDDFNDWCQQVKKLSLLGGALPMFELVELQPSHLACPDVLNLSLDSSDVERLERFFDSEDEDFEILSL
tim10-1 inh: tim10-1 yeast growth inhibition; S. cerevisiae tim10-1 ts strain growth, BacTiter-Glo, 24 h; inhibition, % at 20 µM; 330,000 compounds, 2.2% hits;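 active = inhibition of at least 40%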;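 note: mutant grown at 25 °C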
SKKanGAS inh: inhibitors of SKKanGAS S. pyogenes growth in kanamycin (SK-promoter or general growth effect). 300,000 compounds, 1.3% hits. BacTiter-Glo, 6 h. AID 1662. inhibition, % at 7.5 µM;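 active = mean replicate score, as percent of positive control median, at least 50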;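 note: strain carries kanamycin resistance gene driven by streptokinase promoter and grows in 40 µg/ml kanamycin; loss of luminescence reflects streptokinase promoter inhibition or plain growth inhibition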
Hits are given with their value; - = inactive; . = no result given. Rows were chosen to be rich in hits. Some 4.7% of all compounds tested hit in one or more screens of this group.

SMILES	TIM10 inh	tim23-1 inh	PfHsp90 set2	ATG4B inhibitor	tim10-1 inh	SKKanGAS inh
COc1cccc(N=Nc2c(C)[nH]n(-c3ccccc3)c2=O)c1	-	-	-	-	-	-
CC1CCc2c(C(=O)Nc3cccc(-c4nn[nH]n4)c3)csc2C1 (stereo not given)	-	-	-	-	-	55.5
FC(F)(F)c1nc(N2CCN(c3ccccc3)CC2)nc2c1CCCCC2	-	-	-	-	-	68
COc1ccccc1C1CCN(C(=O)c2ccco2)CC1	-	-	-	-	-	-
CCc1nc(SCC(=O)N2c3ccccc3CC2C)c2c(C)c(C)sc2n1 (stereo not given)	-	-	.	83	-	50
Cc1oc2ccc(O)cc2c1C(=O)c1ccc(Cl)cc1	-	-	-	-	-	-
Cc1ccnc(SCCn2c(N3CCCCC3)nc3c2c(=O)n(C)c(=O)n3C)n1	-	-	-	-	-	-
Cc1cc2nc(-c3ccc[nH]c3=O)n(Cc3ccc(F)cc3)c2cc1C	-	-	-	-	-	-
O=C(N/N=C/c1c[nH]c2ccccc12)c1cc(-c2ccc(-c3ccccc3)cc2)n[nH]1	-	-	-	-	-	92.3
O=C(c1ccccc1)N(Cc1ccc(F)cc1)C1CCS(=O)(=O)C1 (stereo not given)	-	-	.	-	-	-
Cc1ccc(/C=[N+](\[O-])c2ccc(N(C)C)cc2)c2nsnc12	-	-	109	-	-	-
FC(F)(F)c1cccc(CNC2c3ccccc3-c3ccccc32)c1	-	-	-	-	-	74.9
CCCc1[nH]nc2c1C(c1ccc(OCCN3CCOCC3)c(OCC)c1)C(C#N)=C(N)O2 (stereo not given)	-	-	-	-	-	-
CCn1c(=O)c(C(=O)Nc2ccccc2)c(O)c2ccccc21	-	-	-	-	-	-
COC(=O)c1cc(-c2ccc(Br)cc2)c2c(=O)n(C)c(=O)n(C)c2n1	-	-	-	-	-	52.1
CN(C)S(=O)(=O)c1ccc(C(=O)Nc2nnc(-c3ccc4c(c3)CCCC4)o2)cc1	-	-	-	-	-	94
O=C1c2ccc3c4c(ccc(c24)C(=O)N1c1cccc(O)c1)C(=O)N(c1cccc(O)c1)C3=O	-	-	-	-	-	65
CC(=NNC(=S)N1CCC1)c1ccccn1	.	.	107.2	-	.	.
CCn1c(=O)c(C(=O)NNC(=O)c2ccccc2Br)c(O)c2ccccc21	-	-	-	-	-	89.6
CCOC(=O)C1=C(O)c2ccccc2C(=O)/C1=C\c1ccc(CC)cc1	.	.	-	-	.	81
O=C(NC1CCCC(C(F)(F)F)C1)c1ccc([N+](=O)[O-])o1 (stereo not given)	-	-	-	-	-	.
O=C(CCC(=O)Nc1cccc(Cl)c1)N/N=C/c1cc([N+](=O)[O-])ccc1O	-	-	-	-	-	100
COc1cc(-c2c(C#N)c(N)nc3c2c(C)nn3-c2ccc(C)c(C)c2)cc(OC)c1OC	-	-	-	-	-	50.2
O=C(COc1cccc2cccnc12)N/N=C/c1ccccc1O	-	-	-	-	-	99.1
O=C(N/N=C/c1c[nH]c2ccccc12)C1CC1(c1ccccc1)c1ccccc1 (stereo not given)	-	-	-	-	-	60.4
SMILES	TIM10 inh	tim23-1 inh	PfHsp90 set2	ATG4B inhibitor	tim10-1 inh	SKKanGAS inh
CN(C)/C=C/C(=O)c1ccc(Oc2ccccc2)cc1	-	-	101	-	-	-
CCC(=O)OCC(=O)Nc1cc(S(=O)(=O)N(C)C)ccc1Cl	-	-	-	-	-	-
O=C(N/N=C/c1cc([N+](=O)[O-])ccc1O)c1cccc(N2CCCC2=O)c1	-	-	-	-	-	55
Nc1c(N)c2ccccc2oc1=O	-	-	-	-	-	-
CCOC(=O)Cc1ccc(NS(=O)(=O)c2ccc(SC)cc2)cc1	-	-	-	-	-	-
COc1ccc(OCC(=O)NNC(=S)NC(=O)C2CCCCC2)cc1	-	-	.	.	-	64
CC(Oc1ccc(Cl)cc1Cl)C(=O)Nc1ccc2oc(-c3ccncc3)nc2c1 (stereo not given)	-	-	.	-	-	51.3
CSCc1nnc(NC(=O)c2ccc(S(=O)(=O)N(CC(C)C)CC(C)C)cc2)o1	.	.	.	.	.	79.7
CCCC(=O)NC(c1ccco1)c1cc([N+](=O)[O-])c2cccnc2c1O (stereo not given)	-	-	-	-	-	54
O=C(CCc1ccccc1)Nc1nnc(-c2ccc3c(c2)CCCC3)o1	-	-	-	-	-	85
CCc1c(C)nc2cc(-c3cc(OC)cc(OC)c3)nn2c1N1CCCC1	-	-	-	-	-	-
Cn1c(=O)c(C(=O)NCCc2ccccc2)c(O)c2ccccc21	-	-	-	-	-	-
COc1ccc(-n2cc3ccc([N+](=O)[O-])cc3n2)cc1	-	-	-	-	-	-
S=c1[nH]nc(-c2ccccc2)n1/N=C/c1cccc(Br)c1	-	-	-	-	-	-
C/C(N)=C(/C#N)C(=O)CSc1nc2scc(-c3ccc(F)cc3)c2c(=O)n1C	-	-	-	-	-	70.4
Cc1ccc(C)c(-c2nnc(NC(=O)CCS(=O)(=O)c3ccccc3)o2)c1	-	-	.	-	-	51.3
COc1ccc(OC)c(CNCc2ccc3c(c2)OCO3)c1	-	-	-	-	-	-
COC(=O)C1=C(C)N(CCc2ccc(OC)c(OC)c2)C(=O)/C1=C\N(C)C	-	-	-	-	-	-
Cc1ccc(C2C(C(=O)c3cc4ccccc4o3)=C(O)C(=O)N2c2cc(C)on2)cc1 (stereo not given)	-	-	-	-	-	59
Cc1cc(Cl)ccc1OCCCC(=O)NNC(=O)c1ccccc1O	-	-	.	-	-	101.5
O=C(O)c1ccc(CSc2nc(-c3ccccc3)cc(C(F)(F)F)n2)cc1	-	-	-	-	-	-
CC1(C)CC(=O)C=C(c2ccc(Oc3ccccc3)cc2)C1	-	-	-	-	-	.
C(=N\n1cncn1)/c1ccc(N2CCOCC2)cc1	-	-	-	-	-	-
CCN(CC)N=Nc1[nH]nc2nc(C)cc(C)c12	-	-	110	-	-	-
Cn1c(=O)c(C(=O)NNC(=O)c2ccccc2Cl)c(O)c2ccccc21	-	-	-	-	-	51
S=C1NC[C@H](CC2CCCCC2)N1CC1CCCCC1	-	-	-	-	-	61
O=C(CNCC1CCCO1)Nc1ccccc1N1CCOCC1 (stereo not given)	-	-	-	-	-	-
COC(=O)c1c(NS(=O)(=O)c2ccccc2)csc1C	-	-	-	-	-	-
Cc1cc(-c2c(C)[nH]n(-c3ccc(Cl)cc3)c2=O)n(-c2ccc(Cl)cc2)n1	-	-	-	-	-	101
CCn1c(=O)c(C(=O)NNC(=O)Cc2ccccc2)c(O)c2ccccc21	-	-	-	-	-	54.3

From PubChem BioAssay
